# Source: PubChem BioAssay AID1845227 (National Center for Advancing Translational Sciences (NCATS), 2023)
# Inconclusive results are not listed. A number with no mark means an inactive call. Calls of active or inactive are those of the source. The call rests on the fitted dose curve; in most records, active means well fitted inhibition curve with a large enough effect; inconclusive means small, poorly fitted or top-dose-only effect; inactive means no such curve, though single readings can be large or run the other way.
# Molecular target: Luciferin 4-monooxygenase (Photinus pyralis) (UniProt P08659)
# Assay: Confirmatory firefly luciferase (FLuc) qHTS assay for identification of artifact compounds;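 on activity change, negative = inhibition: 0% = DMSO and -100% = no enzyme control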
# Settings: purified FLuc enzyme, luminescence, 5 min; series mostly up to 38.9 µM; activity change, negative = inhibition: at the top concentration
# Outline: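 Purified Photinus pyralis luciferase (10 nM) with D-luciferin and ATP each 10 uM, pH 7.6 Tris-acetate; compounds preincubated 15 min with substrate, 5 min after enzyme; luminescence normalized to no-enzyme and DMSO, 4-parameter Hill fit.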
# Potency means the concentration at half of the fitted maximal effect.
SMILES,"activity change, negative = inhibition [%]",Potency
COc1ccc(Cn2c(CNS(=O)(=O)c3ccc(Cl)s3)nc3cccnc32)cc1,3.97,–
O=C1C(c2ccc(F)cc2)N(CCc2ccc(Cl)cc2)C(=O)CN1C1CCCCC1 (stereo not given),1.88,–
CNc1oc(-c2ccc3cnccc3c2)nc1C#N,-4.28,–
Cc1ccc(-n2nnnc2CNC(=O)C(C)C)cc1C,5.51,–
CCOC(=O)c1c(C)[nH]c(C)c1S(=O)(=O)N1CCC(C(=O)N2CCN(c3ccccc3)CC2)CC1,1.27,–
Cc1ccc(Nc2c(-c3ccsc3)nc3cccc(C)n23)cc1,-11.5,–
Cc1nc(-c2ccc(Cl)cc2)sc1CCNC(=O)c1ccco1,-17.5,–
Cc1ccc(OC(C)C(=O)NCC2(N3CCOCC3)CCCCC2)cc1C (stereo not given),1.36,–
COC(=O)c1scc(-c2ccc(C)cc2)c1S(=O)(=O)N1CCN(c2ccc(C(C)=O)cc2)CC1,14.9,–
O=C(O)Cc1cc(F)c(S(=O)(=O)N2CCN(S(=O)(=O)c3ccc4c(c3)OCCO4)CC2)cc1F,-5.63,–
CCOC(=O)c1ccccc1Nc1cc(C)nc2nc(-c3ccco3)nn12,4.05,–
CCN(Cc1cccc(S(=O)(=O)O)c1)c1ccc(C(=C2C=CC(=[N+](CC)Cc3cccc(S(=O)(=O)O)c3)C=C2)c2ccccc2S(=O)(=O)[O-])cc1,–,12.2 µM (active)
Cc1ccc2nc(-c3cccs3)c(Nc3ccccc3)n2c1,-9.97,–
CCOC(=O)c1c(S(=O)(=O)N2CCCC(C(=O)Nc3cccc(C)n3)C2)c(C)n(C)c1C (stereo not given),8.05,–
Cc1ccccc1NS(=O)(=O)c1ccc2[nH]c3c(c2c1)CCCCC3,2.48,–
O=c1cc(-c2ccc(O)c(O)c2)oc2cc(O[C@@H]3O[C@@H](CO)[C@@H](O)[C@@H](O)[C@H]3O)cc(O)c12,6.06,–
COc1cc(C2C(C(=O)Nc3ccc(Cl)cc3)=C(C)Nc3nc(SC)nn32)cc(OC)c1OC (stereo not given),-10.6,–
Cc1cc(NC(=O)c2cccnc2)cc(-c2nc3cc(Cl)ccc3o2)c1O,-1.99,–
Cc1cc(-c2ccccc2)n2nc(-c3ccc(Cl)cc3)cc2n1,-0.184,–
CNc1cccc(S(=O)(=O)N2CCCN(S(=O)(=O)c3ccc4c(c3)OCCO4)CC2)c1,-3.42,–
